One assay has as its target GHSR. The experiment in a line: pooled miR-30 sensor sort-seq; sequence = guide strand. Particulars: shRNA.
The sequence TTGCAGTACTGGCTGATCTGAG registered a sensor-assay potency score (higher = more potent) of -0.301.
The sequence ATCTGAGCAATCTCCAAGGAGC gave a sensor-assay potency score (higher = more potent) of -1.45.
TTTCACGGTTTGCTTGTGGTTC yielded a sensor-assay potency score (higher = more potent) of -0.265.
Still for that read-out and setting: in the case of TTGGAAAATAAATATCGCCCTA it was -0.35; in that of TGGAAAATAAATATCGCCCTAC, -0.395.
In turn, TAGCGCTCGACGCTCAGCGCTG had a sensor-assay potency score (higher = more potent) of -1.17.
The sequence TTTGCAGAGGAGGTCGCCGAAG displayed a sensor-assay potency score (higher = more potent) of -1.38.
Sequence TTGAACCCCGGCTCTTCGCTGG displayed a sensor-assay potency score (higher = more potent) of -0.129.
Still for that read-out and setting: in the case of TAGAAGAGGACAAAGGACACGA it was 0.735.

The target in the next assay is GINS3. Described as above. Particulars: shRNA.
As for TTTCTTTCTCAACCTGAGGTTG, the sensor-assay potency score (higher = more potent) is -0.934.
The same measure, in the same setting: in the case of TTCTATGCAATAATGTTGCAAA it was -0.524.
Still for that read-out and setting: in the case of TTATAAAAACAACAATTCCATC it was -1.34; in that of TCTTCTTGTAATTCTGAACGAG, -0.383.
The same measure, in the same setting: in the case of TTTCTCTTCTTGTAATTCTGAA it was -0.125.
As for TAGTGCTTGCTTAACCAGGTTC, the sensor-assay potency score (higher = more potent) was -0.37.
Still for that read-out and setting: in the case of TAGTGAAACTGTACATCTGAAG it was -1.07; in that of TTTATTTAGCACTAAAATCAAA, -1.42; in that of TTTGTGGCTAGTGAAACTGTAC, -0.833.
TACAAGGTCAACCAGCTCCTAT returned a sensor-assay potency score (higher = more potent) of -1.16.
In turn, TTCTCTTCTTGTAATTCTGAAC showed a sensor-assay potency score (higher = more potent) of -1.11.
Same read-out and setting: in the case of TTATTTAGGAAGGACTTTGATT it was -0.522.

The next assay addresses GIPC2. The description is as above. Particulars: shRNA.
TTACTTTGTCCTTTCCAGCTTC yielded a sensor-assay potency score (higher = more potent) of -0.236.
In the case of TTTCTCCTGATGACTTTCCAGC, the sensor-assay potency score (higher = more potent) is -1.05.
On the same count and under the same terms, in the case of TTTATACACATTCACTTCTTTT it was -1.24; in that of TTAACTTCTTAGCAACATCATA, -1.57; in that of ATATGAAATCTTCTAGTCCTAG, -0.694.
Sequence TTAGGTTCTATTAACTTCATAG had a sensor-assay potency score (higher = more potent) of -0.883.
Same read-out and setting: in the case of TTAACTGAGTCAATAACACCAC it was 0.431; in that of TAACTTCTTAGCAACATCATAG, -1.26.
Same read-out and setting: in the case of TATGAAATCTTCTAGTCCTAGT it was -0.186; in that of TAACTGAGTCAATAACACCACC, -0.972; in that of ATACACATGAAATTAAACCAGA, -0.735.
The sequence TAAAAGCATAGCCAACACCATT registered a sensor-assay potency score (higher = more potent) of -1.62.

Another assay deals with GIP. The assay is described as above. Particulars: shRNA.
Consider TTGGTGAATCTTGTCCATGGCA, for which the sensor-assay potency score (higher = more potent) was -0.501.
Still for that read-out and setting: in the case of TAGTCACTGATGAAAGTCCCTT it was -0.346.
TTTGTCTGATCCAGCAAGCAGG returned a sensor-assay potency score (higher = more potent) of -1.07.
TCACCTTAGCATGAGATCCAAC gave a sensor-assay potency score (higher = more potent) of -1.2.
The same measure, in the same setting: in the case of TCTTGAATCAGCAAGTCCCGCA it was -0.377; in that of TTGAATCAGCAAGTCCCGCAGC, -0.492.
In turn, AATACTGTAGTCACTGATGAAA registered a sensor-assay potency score (higher = more potent) of -1.63.

Values taken from the OligoGym collection.
Further: reference of the scale not given here.
